Source: PubChem
A selection: hits, their analogues and other compounds. The true share with any hit is near 2.4%.
D2 PAM-1: HTS Assay for Positive Allosteric Modulators of the Human D2 Dopamine Receptor: Primary Screen for Potentiators. potentiation, % at 10 µM. AID 485347, 2010. 0.34% of 340,000 active. HEK293 T-REx D2, calcium flux, EC20 dopamine potentiation;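 active means potentiation over 3 SD above the plate norm, cut at about 30% in these data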
Target sequence (P14416 whole entry, looked up): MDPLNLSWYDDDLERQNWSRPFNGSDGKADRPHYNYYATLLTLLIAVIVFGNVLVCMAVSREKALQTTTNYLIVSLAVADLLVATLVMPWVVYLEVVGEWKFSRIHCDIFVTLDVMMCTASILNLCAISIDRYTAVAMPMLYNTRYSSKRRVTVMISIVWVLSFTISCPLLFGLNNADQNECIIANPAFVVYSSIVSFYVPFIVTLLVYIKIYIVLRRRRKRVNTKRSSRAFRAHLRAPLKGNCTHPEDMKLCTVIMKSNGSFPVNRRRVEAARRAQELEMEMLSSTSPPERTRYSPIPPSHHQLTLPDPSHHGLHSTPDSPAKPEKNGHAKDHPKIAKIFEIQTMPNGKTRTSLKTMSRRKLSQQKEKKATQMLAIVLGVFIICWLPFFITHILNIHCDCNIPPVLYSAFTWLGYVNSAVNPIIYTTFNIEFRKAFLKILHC
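Tetracycline-induced Hek293 Trex D2 cells, force-coupled to calcium, loaded with no-wash calcium dye. Compound added with 180 s kinetic read for agonism, then EC20 dopamine and a further 180 s read for potentiation.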
D2 ag-1: HTS Assay for Allosteric Agonists of the Human D2 Dopamine Receptor: Primary Screen for Agonists; HEK293 T-REx D2 cells, calcium flux agonist mode; AID 485358, 2010; D(2) dopamine receptor (Homo sapiens), P14416; activation, % at 2 µM; 0.53% of 340,000 active;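 active means activation over 3 SD above normal in the single-dose calcium agonist read, cut at about 30% in these data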
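Tetracycline-induced HEK293 T-REx cells with force-coupled D2 receptor, plated overnight at 30 C, loaded with no-wash calcium dye. After a 10 s baseline, compound was pin-added and calcium flux read kinetically for 180 s; calcium rises flagged agonists.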
D2 PAM-2: Beta-Arrestin HTS for Positive Allosteric Modulators of the Human D2 Dopamine Receptor: Potentiators; D(2) dopamine receptor (Homo sapiens), P14416; DiscoveRx D2 beta-arrestin cells, luminescence, 90 min; 100% = 57 uM dopamine signal; potentiation, % (test concentration not listed); 0.23% of 360,000 active; AID 624464, 2012; in the data active means potentiation above about 50%; inconclusive means mostly about 30% to 49%
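D2 cells co-treated with compound plus 50 nM dopamine (EC20) for 90 min at 37 deg C to detect potentiation. Beta-arrestin recruitment was read as enzyme-fragment luminescence after 1 h at ambient temperature. Full response was set by 57 uM dopamine.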
D2 ag-2: Beta-Arrestin HTS for Positive Allosteric Modulators of the Human D2 Dopamine Receptor: Agonists; D(2) dopamine receptor (Homo sapiens), P14416; DiscoveRx PathHunter D2 beta-arrestin, luminescence, 90 min; 100% = 57 uM dopamine signal; activation, % (no concentration beside the values); 0.084% of 360,000 active; AID 624465, 2012; in the data active means activation above about 40%; inconclusive means between about 15% and that limit
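Agonist mode: compounds alone added to overnight-plated D2 PathHunter cells for 90 min at 37 C, with 57 uM final dopamine (EC100) defining full response. Beta-arrestin recruitment detected by chemiluminescent reagent, read after 1 h at ambient temperature.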
D2 antagonist: HTS Assay for Allosteric Antagonists of the Human D2 Dopamine Receptor: Primary Screen for Antagonists. D(2) dopamine receptor (Homo sapiens), P14416. HEK293 TREx D2 cells, calcium flux, dopamine EC80. inhibition, % at 10 µM. 2% of 340,000 active. AID 485344, 2010; in the data active means inhibition above about 30%; inactive means below that, where a call was filed
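Calcium flux kinetic readout in an inducible HEK293 TREx D2 line plated overnight at 30 C. After 180 s compound exposure, an EC80 dopamine challenge follows with another 180 s kinetic read to detect antagonism.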
Numbers stand for hits.

How did Cc1cc(NC(=O)Nc2ccc(F)cc2)no1 do in these assays?
D2 PAM-1: 40; D2 ag-1: inactive; D2 PAM-2: inactive; D2 ag-2: inactive; D2 antagonist: inactive

What do the screens show for `COc1ccc(NS(=O)(=O)c2ccc3[nH]c(=O)ccc3c2)cc1OC`?
D2 PAM-1: inactive; D2 ag-1: inactive

What do the screens show for `CCOc1ccccc1CNC(=O)CCn1c(=O)c2cccn2c2ccc(F)cc21`?
D2 PAM-1: inactive; D2 ag-1: inactive

What do the screens show for `CC(C)(CO)N=C1NS(=O)(=O)c2cc([N+](=O)[O-])ccc21`?
D2 PAM-1: inactive; D2 ag-1: inactive; D2 PAM-2: 90.3; D2 ag-2: inconclusive; D2 antagonist: inactive

How did COc1ccc(C)cc1NC(=O)NC1CCN(Cc2ccccc2)CC1 do in these assays?
D2 PAM-1: inactive; D2 ag-1: inactive; D2 PAM-2: inactive; D2 ag-2: inactive; D2 antagonist: 75.1

What do the screens show for `CN(C)CCCCOc1ccccc1-c1ccccc1`?
D2 PAM-1: inactive; D2 ag-1: inactive; D2 PAM-2: inactive; D2 ag-2: inactive; D2 antagonist: 71

Results for CCOC(=O)CCC(=O)c1c(C)oc2ccc(OC)cc12 ?
D2 PAM-1: 30.4; D2 ag-1: inactive; D2 PAM-2: inactive; D2 ag-2: inactive; D2 antagonist: inactive

How did Cc1cc(C)c(C)c(OCCOCCN2CCN(C)CC2)c1 do in these assays?
D2 PAM-1: inactive; D2 ag-1: inactive; D2 PAM-2: inactive; D2 ag-2: inactive; D2 antagonist: inactive

Results for COCCCNC(=O)C1C2C=CC3(CN(Cc4ccc(C)cc4)C(=O)C13)O2 (centres undefined) ?
D2 PAM-1: inactive; D2 ag-1: inactive; D2 PAM-2: inactive; D2 ag-2: inactive; D2 antagonist: 39

How did COc1ccc(N2CCN(C(=O)c3ccc(NS(=O)(=O)c4cccc(F)c4)cc3)CC2)cc1 do in these assays?
D2 PAM-1: 34; D2 ag-1: inactive; D2 PAM-2: inactive; D2 ag-2: inactive; D2 antagonist: inactive

What do the screens show for `CCOC(=O)CNC(=O)c1cn(CC(C)C)c(=O)c2cc(OC)c(OC)cc12`?
D2 PAM-1: inactive; D2 ag-1: inactive; D2 PAM-2: inactive; D2 ag-2: inactive; D2 antagonist: 31

How did CCOc1ccc(CNC(=O)C2CCCN(c3nc4c(C)cc(C)cc4s3)C2)cc1 (centres undefined) do in these assays?
D2 PAM-1: inactive; D2 ag-1: inactive

Results for CN1CCc2c(c3ccccc3n2C)C1 ?
D2 PAM-1: inactive; D2 ag-1: inactive; D2 PAM-2: inactive; D2 ag-2: inactive; D2 antagonist: 61

What do the screens show for `COc1ccc(-c2cc(C(=O)Oc3ccc(Br)cc3)c3ccccc3n2)cc1`?
D2 PAM-1: inactive

What do the screens show for `Cc1cccc(Cn2c(CNS(=O)(=O)c3ccc(Cl)s3)nc3cccnc32)c1`?
D2 PAM-1: inactive; D2 ag-1: inactive

What do the screens show for `Cc1cccc(NS(=O)(=O)c2ccccc2)n1`?
D2 PAM-1: inactive; D2 ag-1: inactive; D2 PAM-2: inactive; D2 ag-2: inactive; D2 antagonist: 31

Results for Cc1cc2c(cc1C)NC(CC(=O)Nc1ccccc1SC(F)(F)F)C(=O)N2 (centres undefined) ?
D2 PAM-1: inactive; D2 ag-1: inactive

How did Cc1cccc2c1-c1sc(C(=O)N3CCN(c4ccccc4)CC3)cc1CO2 do in these assays?
D2 PAM-1: inactive; D2 ag-1: inactive

What do the screens show for `O=[N+]([O-])c1nn(-c2ccc3c(c2)OCCO3)n(O)c1=NCc1ccc(F)cc1Cl`?
D2 PAM-1: inactive; D2 ag-1: inactive; D2 PAM-2: inactive; D2 ag-2: inactive; D2 antagonist: inactive
